Source: PubChem BioAssay
This is a sample that favours compounds with a hit; in the whole collection about 17% have one here.
TGFb inhibitor = blocks TGF-b signaling; HepG2 CAGA-GFP TGF-b/SMAD3 reporter, GFP fluorescence, 18 h; TGF-beta stimulated, 500 pg/mL final; Potency, µM (top dose mostly 46.1 µM), inactives show at the top dose activity, negative = inhibition, most hits filed as inhibitors; hit rate 1.2% among 410,000; AID 588855; further: on the % scale 0 is the no-effect control and ±100 the full control effect; nearly all actives have a fitted effect of over 65% in size
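TGF-beta reporter screen: HEPG2 CAGA-GFP, 1% FBS, 500 pg/mL TGF-beta final, 18 h; per-cell GFP summed per well; curves fitted and categorized by class.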
HepG2 tox = counter-screen for TGF-b inhibitors: cytotoxicity in HepG2 cells; HepG2 CAGA-GFP viability, ATP luminescence, 18 h; Potency, µM (top dose mostly 46.1 µM), without a hit: top-dose activity change, negative = cytotoxicity, usual class: cytotoxic; hit rate 0.76% among 410,000
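HepG2 CAGA-GFP cells (1000/well, DMEM with 1% FBS) received compound, then TGF-beta at 500 pg/mL final, and were incubated 18 hours at 37 degrees C. Viability was read by CellTiter-Glo luminescence. Media-only wells were set as complete cell-killing and DMSO as no toxicity.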
HT1080-NT tox = kills 2HG-producing HT-1080-NT fibrosarcoma cells; HT-1080-NT fibrosarcoma viability, CellTiter-Glo ATP luminescence, 48 h; Potency, µM (highest dose often 46.1 µM), for inactives: top-dose activity, negative = less viability, most hits filed as cytotoxic; hit rate 1.6% among 360,000; AID 686970;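 further: NT is the 2HG producing partner of a matched IDH1 knockdown line; 0% = DMSO-treated cells and -100% = media-only wells without cells; nearly all actives have a fitted effect of over 55% in size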
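Fibrosarcoma NT cells, 750 per well in 5% FBS RPMI, were exposed to compound for 48 hours. Viability: CellTiter-Glo luminescence.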
TDP1 cell noCPT = qHTS for Inhibitors of human tyrosyl-DNA phosphodiesterase 1 (TDP1): qHTS in cells in absence of CPT. Potency, µM (highest dose often 46.2 µM), inactives show at the highest dose activity change, negative = growth inhibition, hits mostly inhibitors. DT40 Tdp1-/- hTDP1 cells, no CPT, ATP luminescence, 48 h. hit rate 15% among 420,000; further: on the % scale 0 is the no-effect control and ±100 the full control effect; nearly all actives have a fitted effect of over 55% in size
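Growth kinetics read by CellTiter-Glo luminescence after ≥48 hr at 37 °C. Cells: DT40 Tdp1-/- stably carrying human TDP1, 400 per well, compound exposure in the absence of CPT (DMSO vehicle).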
HT1080 IDH1KD tx = kills HT-1080 cells with IDH1 knockdown. hit rate 2% among 360,000. HT-1080 IDH1 knockdown viability, ATP luminescence, 48 h. Potency, µM (doses to about 46.1 µM), for inactives: top-dose activity, negative = toxicity, most hits filed as cytotoxic;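 further: 0% = DMSO wells and -100% = cell-free medium wells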
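Luminescent ATP read-out (CellTiter-Glo, 10 min at room temperature) after 48 h compound exposure at 37 °C gave viability of IDH1-knockdown HT-1080 cells. Activity was normalised to DMSO and cell-free wells, then fitted as concentration-response curves.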
DT40 TDP1 CPT = growth inhibition of DT40 Tdp1-/-;hTDP1 cells with camptothecin (screen for TDP1 inhibitors); Potency, µM (doses to about 46.2 µM), inactives show at the highest dose activity change, negative = growth inhibition, most hits filed as inhibitors; hit rate 12% among 420,000; chicken DT40 Tdp1-/-;hTDP1 cells + 20 nM CPT, ATP luminescence, 48 h; further: on the % scale 0 is the no-effect control and ±100 the full control effect; nearly all actives have a fitted effect of over 55% in size
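Cell growth measured by CellTiter-Glo luminescence after a minimum 48 h, 37 C compound exposure with 20 nM CPT in Tdp1-knockout DT40 cells stably expressing hTDP1, seeded 400/well; qHTS titration format.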
* marks the source's active call; other numbers are inactive results; ? = inconclusive; nt = not tested or not shown; [ ] = another dose, or the depositor's remark. The call rests on the fitted dose curve; in most records, active means well fitted curve in the direction sought with a large enough effect; inconclusive means small, poorly fitted or top-dose-only effect, or another doubt; inactive means no such curve, though single readings can be large; an effect the other way counts as inactive or inconclusive. Potency means the concentration at half of the fitted maximal effect.

SMILES | TGFb inhibitor | HepG2 tox | HT1080-NT tox | TDP1 cell noCPT | HT1080 IDH1KD tx | DT40 TDP1 CPT
Cc1cccc(C)c1-n1nnnc1C(c1ccnc2ccccc12)N1CCN(CC(=O)NC(C)C)CC1 (centres undefined) | nt | nt | 12% | -27% | ? | -13%
COc1ccccc1N1CCN(C(=O)c2cn(C)c3ccc(S(=O)(=O)N(C)C4CCCCC4)cc3c2=O)CC1 | 8% | 10% | nt | ? | nt | -27%
COc1cc(NC(=O)Cc2c(C(=O)O)n(C)c3ccccc23)cc(OC)c1OC | 9% | 9% | 5% | -13% | 1% | 10%
O=[N+]([O-])c1cc(S(=O)(=O)Nc2ccc(Cl)cc2)ccc1N/N=C/c1ccncc1 | ? | 1% | 0% | 5.8µM* | -1% | ?
C[C@@H]1C(c2cccc(Cl)c2)=NN(c2ccc(Br)cc2)[C@H]1C(=O)N1CCOC1=O | 10µM* | -30% | ? | ? | ? | ?
CC(=O)OCC1OC(OC(C)=O)C(NC(=O)c2cccnc2)C(OC(C)=O)C1OC(C)=O (centres undefined) | 5% | 11% | 2% | ? | 10% | -20%
COc1ccc(OC)c(NC(=O)CCC(=O)Nc2nnc(C(C)C)s2)c1 | 4% | 2% | 16% | -7% | 22% | -5%
CCOC(=O)c1cnc(Nc2nc3ccccc3o2)nc1CSc1nnc(C)s1 | 2% | -21% | -20% | 2.6µM* | -1% | 3.3µM*
Oc1ccc(Cl)cc1CNCc1ccc(Cl)nc1 | 7% | -5% | -15% | -3% | -1% | 0%
COc1ncc2nc(-c3ccc(F)cc3)c(=O)n(Cc3cccs3)c2n1 | nt | nt | nt | 4% | nt | -2%
CCOc1ccc(CCNC(=O)c2ccc3c(=O)[nH]c4c(C(=O)NC(C)C)sc(=S)n4c3c2)cc1 | -3% | 9% | -1% | 13µM* | 1% | 23µM*
NC1=NC[C@H](Cc2ccc(O)cc2)N1CCCCC1CCCCC1 | ? | -22% | -24% | 2.6µM* | -28% | 4.6µM*
Cc1cnc2c(c1SCC(=O)N(C)c1ccccc1)c(=O)n(C)c(=O)n2C | 9% | 10% | nt | -25% | nt | -26%
Cc1ccc(NC(=S)NC(NC(=O)c2ccco2)C(Cl)(Cl)Cl)cc1 (centres undefined) | ? | -25% | ? | ? | ? | 16µM*
CCN(CC)c1ccc(/C=N/Nc2nc3ccccc3[nH]2)cc1 | 3% | -2% | ? | 4.6µM* | ? | 3.3µM*
O=C(N/N=C/C=C/c1ccccc1)c1cccs1 | -4% | -12% | 16% | -1% | 7% | -14%
O=C(CSc1nnc(SCC(=O)c2ccco2)s1)c1ccco1 | 2% | 9% | 5% | 10µM* | 8% | 23µM*
CCOC(=O)[C@]12CCC=C1N(Cc1cccc3ccccc13)C(=O)[C@H](CC(=O)NCC13CC4CC(CC(C4)C1)C3)C2 | nt | nt | -23% | ? | -21% | 21µM*
O=S(=O)(NCCN1CCN(S(=O)(=O)c2ccccc2F)CC1)c1ccccc1F | 3% | -7% | 1% | -14% | 16% | -11%
COc1ccc(CN2CCN(C(=O)CCC(=O)Nc3nnc(C4CCCCC4)s3)CC2)cc1F | ? | -12% | -17% | ? | -12% | 16µM*
C[C@H](O)C(=O)Nc1c(I)c(C(=O)NC(CO)CO)c(I)c(C(=O)NC(CO)CO)c1I | nt | nt | nt | -27%[21.1 µM] | nt | 4%[21.1 µM]
CN1C(=O)C(C)(C)c2cc(S(=O)(=O)N3CCC(C(=O)NCc4ccc(F)cc4)CC3)ccc21 | 3% | -1% | 7% | ? | -1% | 7.3µM*
CC(=O)N(C)c1ccc(NC(=O)c2ccc([N+](=O)[O-])cc2Cl)cc1 | -3% | -2% | 21% | -20% | 13% | -28%
Cc1ccccc1Nc1c2c(nc3nncn13)CCC2 | -1% | 8% | nt | ? | nt | ?
CCN1CCN(c2cc(C)c3cc(NC(=S)N4CCOCC4)ccc3n2)CC1 | -1% | 5% | -1% | -3% | 0% | 4%
SMILES | TGFb inhibitor | HepG2 tox | HT1080-NT tox | TDP1 cell noCPT | HT1080 IDH1KD tx | DT40 TDP1 CPT
COc1ccc2c(c1)c1c(c(=O)n(-c3ccccc3C)c(=O)n1CC(=O)NCc1ccc(C)cc1)n2C | ? | 7% | nt | 13µM* | nt | 21µM*
CN(C)c1ccc(-c2ccnc3c2CC(C)(C(=O)NCc2cccs2)O3)cc1 (centres undefined) | -28% | -25% | ? | 13µM* | ? | 16µM*
Cc1ccc(C)c(N2CCN(C3(c4ccccc4)C(=O)c4ccccc4C3=O)CC2)c1 | 23% | -22% | nt | -23% | nt | -10%
Cc1[nH]c2ccccc2c1SCC(=O)N1CCN(c2ccccc2)CC1 | 5% | 1% | 16% | 26µM* | 5% | ?
O=C(Nc1ccc2c(c1)CCCN2C(=O)c1cccs1)c1ccccc1 | -17% | -41% | ? | 13µM* | ? | 16µM*
O=C(NCc1cccs1)C1CCN(c2ccc(S(=O)(=O)N3CCOCC3)cc2Cl)CC1 | ? | 3% | ? | 2.6µM* | ? | 3.7µM*
CC(NCc1cc(Br)ccc1OCC(N)=O)C12CC3CC(CC(C3)C1)C2 (centres undefined) | ? | -37% | -20% | 18µM* | -21% | ?
CCOC(=O)N/N=C/c1cn(CCCOc2ccccc2)c2ccccc12 | 15% | 14% | -22% | ? | -28% | ?
CC(=O)c1sc(N/N=C\c2ccc(N(C)C)cc2)nc1C | 0% | 0% | 4% | ? | -7% | -8%
Cc1cn([C@H]2C[C@H](O)[C@@H](CNC=O)O2)c(=O)[nH]c1=O | 2% | -12% | 13% | ? | 5% | -13%
COc1cc(NC(=O)Cn2c(=O)n(CC3CCC(C(=O)NCCc4ccccc4)CC3)c(=O)c3ccccc32)cc(OC)c1 (centres undefined) | 0% | -9% | nt | ? | nt | 12µM*
Cc1nn(Cc2ccc([N+](=O)[O-])cc2)c(=O)n1N(C)c1ncc(C(F)(F)F)cc1Cl | -4% | -6% | -19% | 11µM* | -15% | ?
COC(=O)/C=C1\S/C(=N\N=C\CC(=O)OC)NC1=O | 7% | 9% | -1% | 5.2µM* | -2% | 3.7µM*
Cc1ccc(Cl)cc1NC(=O)Cn1c(=O)cc(C)c2c(C)nn(C)c21 | -1% | 6% | nt | ? | nt | 12µM*
